Data on 27 compounds can be found in PubChem BioAssay AID488857 (Sanford-Burnham Center for Chemical Genomics, 2010).

As usually defined, the inhibition is the drop in the measured response relative to a control, in per cent.

The campaign covered roughly 1,400 compounds. About 560 (40%) were called active.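 Rule for the calls: active = mean inhibition over duplicate tests at 10 µM above 50%; inactive = the rest.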 The set was probably picked from earlier hits. The list shows a part of the results.

The nature of this assay: ASC/caspase-1 reporter retest in S. cerevisiae at one dose, specificity check for NALP1 project (AID 488857). Particulars: S. cerevisiae ASC/Caspase-1, beta-galactosidase luminescence, 24 h; at 10 µM; active compounds read high.
Take `COc1ccc(C(=O)NC(=S)Nc2ccccc2N2CCCCC2)cc1[N+](=O)[O-]`: the inhibition is 68% (active).

Turning to `Cc1ccc(S(=O)(=O)NCC(=O)N(CC(=O)NC(C)(C)C)Cc2cccs2)cc1`, the inhibition is 34.8% (inactive). The result for `CCC(C(=O)OC)n1cnc2scc(-c3ccc(C)c(C)c3)c2c1=O` (configuration not stated) reads 98.5% (active); that for `Cc1cc(N2C(=O)C=CC2=O)c([N+](=O)[O-])cc1C`, 3% (inactive); that for `CCOc1cc(-c2c(C)c(C)nc(N)c2C#N)ccc1O`, 49.5% (inactive).

Regarding `CCOc1ccc(OCCSc2nc3ccccc3o2)cc1`, the inhibition was 44.1% (inactive). Regarding `C=CCNCCCCOc1ccc(Br)cc1C`, the inhibition is 46.5% (inactive). As for `O=[N+]([O-])c1ccc(OCC(O)CN2CCN(c3ccccc3F)CC2)cc1` (configuration not stated), the figure is 51.8% (active); as for `COc1ccc(-c2csc3ncnc(Oc4cccc5ccc(C)nc45)c23)cc1`, 71.4% (active). The result for `C(=C\c1nc(N2CCCC2)c2ccccc2n1)/c1ccccc1` reads 91.5% (active); that for `CCOC(=O)N1CCC(=NNS(=O)(=O)c2cccc([N+](=O)[O-])c2)CC1`, 31.6% (inactive). Regarding `O=C(O)c1ccc2c(c1)N(Cc1cccc(F)c1)C(=O)CS2`, the inhibition was 19.6% (inactive). For `CCOC(=O)c1cc(-c2ccc(OC)cc2)nc2c1c(C)nn2CCC#N`, the inhibition is 49.6% (inactive). Regarding `CCCCNc1nc2ccccc2[nH]1`, the inhibition is 31.2% (inactive).

With `COc1ccc(C(=O)/C=C/Nc2ccc([N+](=O)[O-])cc2C)c(OC)c1`, the inhibition is 28.5% (inactive).

Consider `Nc1ccc(C(=O)Nc2nc3ccccc3s2)cc1`, for which the inhibition is 75.4% (active). As for `CN1CCN(S(=O)(=O)c2ccc(NC(=S)NC(=O)C(C)(C)C)cc2)CC1`, the figure is 31.6% (inactive). As for `COC(=O)c1c(NC(NC(=O)C(C)C)C(Cl)(Cl)Cl)sc2c1CCC2` (configuration not stated), the figure is 33.2% (inactive); as for `CC(C)c1nc2sc3c(=O)[nH]c(=S)[nH]c3c2c2c1CCC2`, 32% (inactive). For `COCCN(CCOC)c1ncnc2c1cnn2-c1ccc(Cl)cc1`, the inhibition is 69.3% (active). The result for `O=C(CSCc1cccc(Cl)c1)Nc1ccccc1-c1ccccc1` reads 62.6% (active); that for `S=C(NCCc1ccccc1)Nc1ccc(Br)cc1`, 90.7% (active). As for `O=C(Nc1cc(N2CCOCC2)ncn1)NC1(C(F)(F)F)Oc2ccc(Cl)cc2O1` (configuration not stated), the figure is 36.8% (inactive). The result for `CN(C)CCN(C(=O)/C=C/c1cccs1)c1nc2c(F)cc(F)cc2s1` reads 65.1% (active); that for `COc1ccc(N(CCC#N)S(=O)(=O)c2ccc(Cl)cc2)cc1`, 26.1% (inactive); that for `CCOC(=O)c1ccc(N2C(=O)C=CC2=O)cc1`, 82.3% (active). As to `CN1C(=O)CSc2ccc(NC(=O)N3CCN(c4ccccn4)CC3)cc21`, the inhibition was 40.5% (inactive).
